Several values for one entry are separate records, joined by “and”; a condition that tells them apart may be missing. Identical values can stand only once. Among all 5,500 compounds or so, about 2,000 (36%) were called active. About 18% were inconclusive and are not listed. Cut-off read from the data, not from the text of the source: active = normalized growth mostly below about 0.91 (no sharp cut-off); inconclusive = no clear call, values can overlap the other calls; inactive = mostly above about 0.92. The list shows a part of the results.
Assay: chemical genetic growth profiling, strain panel (AID 1159580);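 note: tested at 20 µM; growth read once vehicle control cultures reached saturation at 30 °C; 1 = growth at the plate median or of vehicle wells; lower values mean less growth of the strain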
Conditions: S. cerevisiae deletion strains, growth OD

Measured: normalized growth

CC(=O)O[C@@H]1CC2C(C)(C)[C@H](O)CC[C@]2(C)C2CC[C@@]3(C)[C@H](c4ccoc4)OC(=O)C4OC43[C@@]21C (stereo partly specified)
inactive: locus YAL021C, strain ccr4, stronger effect = lower value 0.991 | locus YAL026C, strain drs2, stronger effect = lower value 1.03 | locus YAL030W, strain snc1, stronger effect = lower value 1.01 | locus YBL061C, strain skt5, stronger effect = lower value 1.01 | locus YBR009C, strain hhf1, stronger effect = lower value 1.04 | locus YBR021W, strain FUR4, stronger effect = lower value 0.974 | locus YBR023C, strain chs3, stronger effect = lower value 1.02 | locus YBR171W, strain sec66, stronger effect = lower value 1.02 | locus YBR229C, strain ROT2, stronger effect = lower value 0.957 | locus YBR231C, strain swc5, stronger effect = lower value 1.02 | locus YBR279W, strain paf1, stronger effect = lower value 1.01 | locus YCL011C, strain gbp2, stronger effect = lower value 1.01 | locus YCL016C, strain dcc1, stronger effect = lower value 1.02 | locus YCL029C, strain bik1, stronger effect = lower value 0.993 | locus YCL061C, strain MRC1, stronger effect = lower value 1.02 | locus YCL069W, strain vba3, stronger effect = lower value 1 | locus YCR088W, strain abp1, stronger effect = lower value 1.01 | locus YDL005C, strain med2, stronger effect = lower value 1.02 | locus YDL035C, strain GPR1, stronger effect = lower value 0.984 | locus YDL040C, strain nat1, stronger effect = lower value 1 | locus YDL074C, strain BRE1, stronger effect = lower value 1 | locus YDL101C, strain DUN1, stronger effect = lower value 0.998 | locus YDL134C, strain PPH21, stronger effect = lower value 1.03 | locus YDL185W, strain tfp1, stronger effect = lower value 0.97 | locus YDL192W, strain arf1, stronger effect = lower value 0.999 | locus YDR001C, strain nth1, stronger effect = lower value 1.01 | locus YDR069C, strain doa4, stronger effect = lower value 1.04 | locus YDR101C, strain arx1, stronger effect = lower value 0.967 | locus YDR137W, strain rgp1, stronger effect = lower value 1.02 | locus YDR159W, strain sac3, stronger effect = lower value 1.05 | locus YDR162C, strain NBP2, stronger effect = lower value 0.999 | locus YDR195W, strain ref2 1.03 | locus YDR297W, strain sur2, stronger effect = lower value 1.01 | locus YDR318W, strain mcm21, stronger effect = lower value 0.996 | locus YDR334W, strain swr1, stronger effect = lower value 1.01 | locus YDR335W, strain msn5, stronger effect = lower value 1.03 | locus YDR388W, stronger effect = lower value 1 | locus YDR392W, strain spt3, stronger effect = lower value 0.834 | locus YDR502C, strain sam2, stronger effect = lower value 1.01 | locus YEL003W, strain gim4, stronger effect = lower value 1.03 | locus YEL037C, strain rad23, stronger effect = lower value 1.01 | locus YEL061C, strain CIN8 (second series), stronger effect = lower value 1.02 | locus YER015W, strain faa2, stronger effect = lower value 1.01 | locus YER016W, strain bim1, stronger effect = lower value 1.02 | locus YER110C, stronger effect = lower value 0.98 | locus YER111C, strain swi4, stronger effect = lower value 1.02 | locus YER155C, strain BEM2 (second series), stronger effect = lower value 1.03 | locus YER155C, strain BEM2, stronger effect = lower value 1.01 | locus YER167W, strain BCK2, stronger effect = lower value 0.996 | locus YFR010W, strain ubp6, stronger effect = lower value 1.04 | locus YGL078C, strain dbp3, stronger effect = lower value 1.01 | locus YGL086W, strain mad1, stronger effect = lower value 0.984 | locus YGL167C, strain pmr1, stronger effect = lower value 1.01 | locus YGL173C, strain kem1, stronger effect = lower value 1.01 | locus YGL227W, strain vid30, stronger effect = lower value 1.02 | locus YGL240W, strain doc1, stronger effect = lower value 1.04 | locus YGL248W, strain PDE1, stronger effect = lower value 1.01 | locus YGL253W, strain hxk2, stronger effect = lower value 0.997 | locus YGR135W, strain pre9, stronger effect = lower value 1.05 | locus YGR252W, strain gcn5, stronger effect = lower value 1.04 | locus YHR013C, strain ard1, stronger effect = lower value 1.02 | locus YHR027C, strain rpn1, stronger effect = lower value 1.01 | locus YHR030C, strain SLT2, stronger effect = lower value 1.07 | locus YHR079C, strain IRE1 (second series), stronger effect = lower value 0.983 | locus YHR079C, strain IRE1, stronger effect = lower value 1.05 | locus YHR094C, strain hxt1, stronger effect = lower value 0.989 | locus YHR129C, strain ARP1, stronger effect = lower value 1.01 | locus YHR142W, strain chs7, stronger effect = lower value 0.939 | locus YHR200W, strain rpn10, stronger effect = lower value 0.996 | locus YIL066C, strain RNR3, stronger effect = lower value 0.973 | locus YIL073C, strain SPO22, stronger effect = lower value 0.958 | locus YIL125W, strain kgd1, stronger effect = lower value 0.962 | locus YIR030C, strain dcg1, stronger effect = lower value 0.988 | locus YJL092W, strain hpr5, stronger effect = lower value 1.02 | locus YJL095W, strain BCK1 (second series), stronger effect = lower value 1.02 | locus YJL095W, strain BCK1, stronger effect = lower value 1.06 and 1.08 | locus YJL115W, strain asf1, stronger effect = lower value 1.02 | locus YJL129C, strain trk1, stronger effect = lower value 1 | locus YJL134W, strain LCB3, stronger effect = lower value 0.991 | locus YJL154C, strain vps35, stronger effect = lower value 0.999 | locus YJL164C, strain tpk1, stronger effect = lower value 1.02 | locus YJL166W, strain qcr8, stronger effect = lower value 1.02 | locus YJL168C, strain set2, stronger effect = lower value 0.996 | locus YJL187C, strain SWE1 (second series), stronger effect = lower value 1.02 | locus YJL187C, strain SWE1, stronger effect = lower value 1.01 | locus YJR043C, strain POL32, stronger effect = lower value 0.977
